FXN GAA850 act: increases GAA850 frataxin promoter reporter activity; AID 540364; HEK293 lucGAA850 FXN promoter luciferase reporter, 24 h; percent of 10 µM SAHA response; activation, % at 6 µM; hit rate 0.56% among 360,000;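 active means activation above the average of all compounds screened plus 3 SD, cutoff fixed separately per campaign, cut at about 7.5% in these data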;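 further: 0% = DMSO wells and 100% = 10 µM SAHA wells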
AHR activator: activators of human aryl hydrocarbon receptor | P35869 | AHR-responsive luciferase reporter cells, luminescence | activation, % at 5 µM | hit rate 2.5% among 320,000; in the data active means activation above about 47%;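 further: 0% = vehicle wells and 100% = reference agonist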
HSP90 inh: blocks HSP90-mediated luciferase refolding in reticulocyte lysate. AID 1789. hit rate 0.91% among 290,000. Rabbit reticulocyte lysate, luciferase refolding luminescence, 3 h. inhibition, % at 5.6 µM;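 active means inhibition above the screen-wide mean plus 3 SD, computed separately per campaign, cut at about 16% in these data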;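 further: 0% = DMSO wells and 100% = 60 µM geldanamycin wells; inhibitors lower the luminescence because luciferase stays unfolded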
DAX1 inh: inhibitors of human orphan nuclear receptor DAX1 (NR0B1) | P51843 | HEK293 Gal4-DAX1 luciferase reporter, luminescence | inhibition, % at 6.75 µM | hit rate 0.99% among 340,000 | AID 504766;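 active means inhibition above the mean over all tested compounds plus 3 SD, cut at about 4.2% in these data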;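 further: 0% = DAX1-transfected cells with DMSO and 100% = empty-vector control cells with DMSO; inhibition shows as a rise in luminescence from relieved DAX1 repression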
Target sequence (P51843 207-470 limits assumed): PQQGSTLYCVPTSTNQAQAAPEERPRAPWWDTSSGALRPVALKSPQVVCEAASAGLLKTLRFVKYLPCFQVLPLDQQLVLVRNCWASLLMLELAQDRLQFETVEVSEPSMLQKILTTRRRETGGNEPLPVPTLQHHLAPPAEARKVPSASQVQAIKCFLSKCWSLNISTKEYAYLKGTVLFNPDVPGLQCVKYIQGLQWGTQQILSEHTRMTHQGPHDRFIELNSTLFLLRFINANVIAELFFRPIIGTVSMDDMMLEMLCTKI
HSF-1 act: increases HSF-1 driven luciferase reporter signal; NIH3T3-HGL HSF-1 luciferase reporter, MG132, 8 h; 100% = twice DMSO control signal; AID 504408; activation, % at 9 µM; hit rate 1.7% among 300,000;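 active means mean replicate activation of at least 50% with a set share of replicates each reaching 50%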;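 further: 0% = median of the neutral control wells and 100% = twice that signal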
HSF1 inhib: HSF1 inhibition | NIH3T3-HGL HSE-luciferase, MG132-induced, luminescence 8 h; active compounds read low | activity change, negative = inhibition, % at 7.5 µM (by protocol) | hit rate 0.77% among 300,000 | AID 2098;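 active means more than half of replicate wells show activity change below -50%, luminescence cut by over half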;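 further: luciferase reports HSF-1 transcriptional activity via heat shock element; 0% = median of DMSO wells and -100% = zero luminescence signal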
* hit, by the source's call. Shown are actives, neighbours in structure and some others; about 5.9% of the full set was active somewhere.

Screening CCCN1C(=O)c2ccc(C(=O)Nc3nccs3)cc2C1=O returned FXN GAA850 act 2, AHR activator 13, HSP90 inh -1, DAX1 inh 0, HSF-1 act -4 and HSF1 inhib 2.
Screening COc1cc(CNc2ncnc3c2ncn3[C@H]2CN(Cc3cccc(C(F)(F)F)c3)C[C@@H](CO)O2)cc(OC)c1OC returned FXN GAA850 act -6.
For Cc1ccc(NC(=O)C2(C)CCN2C(=O)CCC2CCCC2)cc1C (stereo unspecified) the results were FXN GAA850 act 2.
For O=C(CCCSc1nc2ccccc2[nH]1)NCc1ccco1 the results were FXN GAA850 act -1, AHR activator 7, HSP90 inh -3, DAX1 inh -1, HSF-1 act 68* and HSF1 inhib 13.
`CCCCOc1cccc(C2C(C(=O)c3cccs3)=C(O)C(=O)N2Cc2cccnc2)c1` (stereo unspecified) gave FXN GAA850 act 1, AHR activator 1, HSP90 inh 1, DAX1 inh 2, HSF-1 act -73 and HSF1 inhib -64*.
For Cc1ccc(NCC(=O)N=Nc2c(O)n(C)c3ccccc23)cc1 the results were FXN GAA850 act 7, AHR activator 49*, HSP90 inh 4, DAX1 inh 0, HSF-1 act 0 and HSF1 inhib -6.
For Cc1ccc(NC(=O)C(=O)c2c[nH]c3ccccc23)cc1 the results were FXN GAA850 act 6, HSP90 inh 10, DAX1 inh 3, HSF-1 act 84* and HSF1 inhib 55.
For O=C(COC(=O)Cn1cnc2ccccc2c1=O)Nc1ccccc1OC(F)F the results were FXN GAA850 act 1, AHR activator -1 and DAX1 inh 2.
Screening CC(C)C(=O)Nc1ccc(-c2csc(-c3ccccc3)n2)cc1 returned FXN GAA850 act 3, AHR activator -3, HSP90 inh -5, DAX1 inh 2, HSF-1 act 50 and HSF1 inhib 24.
For O=C(c1c[nH]c2ccccc12)C(Cl)c1ccccc1 (stereo unspecified) the results were FXN GAA850 act -3, AHR activator 14, HSP90 inh 1, DAX1 inh -3, HSF-1 act 30 and HSF1 inhib 8.
Cc1ccc(C(=O)N2c3ccccc3CC2C)o1 (stereo unspecified) was read as FXN GAA850 act 4, AHR activator 4, HSP90 inh -1, DAX1 inh 1, HSF-1 act 54* and HSF1 inhib 32.
`Nc1nccnc1C(=O)N/N=C/c1ccco1` gave FXN GAA850 act 4, AHR activator 3, HSP90 inh 4, DAX1 inh 6.9*, HSF-1 act -6 and HSF1 inhib 2.
For Cc1cccc(NC(=O)CCNC(=O)c2ccco2)c1 the results were FXN GAA850 act 0, AHR activator -2, HSP90 inh -4, DAX1 inh 0, HSF-1 act 58* and HSF1 inhib 3.
`C[C@@H]1CN([C@@H](C)CO)S(=O)(=O)c2ccc(Br)cc2O[C@H]1CN(C)C(=O)C1CCOCC1` gave FXN GAA850 act 0 and DAX1 inh 1.
For Cc1cc(O)ccc1NC(=S)NC(=O)c1cncc(Br)c1 the results were FXN GAA850 act 0, AHR activator 60*, HSP90 inh -4, DAX1 inh 0, HSF-1 act 3 and HSF1 inhib 0.
Screening Cc1nc(NC(=O)c2cncc(Br)c2)ccc1Br returned FXN GAA850 act -2, AHR activator 13, HSP90 inh 6, DAX1 inh 2, HSF-1 act -8 and HSF1 inhib 6.
Screening CN1CCN(C(=O)C23CC4CC(C)(CC(C)(C4)C2)C3)CC1 returned FXN GAA850 act 1, AHR activator 0, HSP90 inh 7, DAX1 inh 0, HSF-1 act -4 and HSF1 inhib -15.
For O=c1oc2ccccc2cc1-c1nc2c(s1)CCc1ccccc1-2 the results were FXN GAA850 act 2, AHR activator 71*, HSP90 inh -2, DAX1 inh -1, HSF-1 act -4 and HSF1 inhib 3.
`Cc1ccc(S(=O)(=O)N2CCN(CCc3ccncc3)CC2)cc1` gave FXN GAA850 act 2, AHR activator 2 and DAX1 inh 0.

Bioassay records deposited in PubChem by several laboratories.
